In PubChem BioAssay AID602144 (Vanderbilt Specialized Chemistry Center, 2011):
Unmarked numbers belong to inactive results. Calls of active or inactive are those of the source. Rule as the data show it: active = remaining activity below about 50%; inactive = the rest.

biological target: Phospholipase D1 (Homo sapiens) (UniProt Q13393); assay: cellular phospholipase D1 activity inhibition – Calu-1 cells, single concentration (AID 602144); conditions: cellular PLD1 activity, active compounds read low;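 also: tested at 200 nM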
Sequence (Q13393 whole entry, looked up): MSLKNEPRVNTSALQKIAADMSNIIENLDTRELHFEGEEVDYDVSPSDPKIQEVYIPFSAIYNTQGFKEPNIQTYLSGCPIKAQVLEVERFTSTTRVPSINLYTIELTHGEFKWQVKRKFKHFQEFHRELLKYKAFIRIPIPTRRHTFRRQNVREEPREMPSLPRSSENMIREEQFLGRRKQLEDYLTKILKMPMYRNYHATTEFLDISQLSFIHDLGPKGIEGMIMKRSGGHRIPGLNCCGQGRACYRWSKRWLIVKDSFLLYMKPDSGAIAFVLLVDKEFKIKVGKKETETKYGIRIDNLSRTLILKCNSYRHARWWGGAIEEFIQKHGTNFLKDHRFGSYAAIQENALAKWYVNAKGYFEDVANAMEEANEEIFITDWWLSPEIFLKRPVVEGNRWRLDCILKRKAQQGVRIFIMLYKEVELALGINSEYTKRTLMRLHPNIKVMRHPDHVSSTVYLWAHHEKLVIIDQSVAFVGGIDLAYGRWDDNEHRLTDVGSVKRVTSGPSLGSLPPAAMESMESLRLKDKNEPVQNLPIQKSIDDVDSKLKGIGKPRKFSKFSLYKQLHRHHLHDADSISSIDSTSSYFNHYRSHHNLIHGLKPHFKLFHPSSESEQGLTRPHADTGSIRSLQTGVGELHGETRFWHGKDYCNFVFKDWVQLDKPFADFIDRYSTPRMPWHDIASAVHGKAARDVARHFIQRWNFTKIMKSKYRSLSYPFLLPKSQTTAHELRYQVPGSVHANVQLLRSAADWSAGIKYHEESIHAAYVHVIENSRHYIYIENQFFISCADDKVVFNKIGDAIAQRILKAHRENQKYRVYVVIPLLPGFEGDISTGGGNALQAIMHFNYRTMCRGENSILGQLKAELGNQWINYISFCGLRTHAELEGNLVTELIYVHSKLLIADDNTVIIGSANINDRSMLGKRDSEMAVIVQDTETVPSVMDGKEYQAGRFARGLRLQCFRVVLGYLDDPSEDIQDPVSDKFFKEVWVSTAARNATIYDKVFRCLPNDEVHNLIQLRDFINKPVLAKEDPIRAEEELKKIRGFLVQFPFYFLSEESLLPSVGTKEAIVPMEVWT
Sequence (Q13393 whole entry, looked up): as above

SMILES | remaining activity
C[C@@H](CN1CC=C(n2c(=O)[nH]c3ccccc32)CC1)NC(=O)[C@H]1C[C@@H]1c1ccccc1 | 15.7% (active)
C[C@@H](CN1CCC(n2c(=O)[nH]c3ccccc32)CC1)NC(=O)c1cc2cc(F)ccc2[nH]1 | 30.1% (active)
O=C(NCCN1CCC2(CC1)CNCc1ccccc12)c1ccc2ccccc2c1 | 122%
